Compounds with a hit are over-represented: about 0.81% of the library has one in this group of screens.
RE007 growth inh: less growth of the S. pombe RE007 Vpr strain. AID 651644. Potency, µM (doses to about 92.2 µM), for the others: at the highest dose activity change, negative = less growth, usual class: inhibitors. 360,000 compounds, 0.21% hits. S. pombe RE007 Vpr strain, BacTiter-Glo ATP luminescence, 24 h; active = well fitted falling curve with a large enough effect; inconclusive = small, poorly fitted or top-dose-only effect; inactive = no such curve, though single readings can be large or run the other way; note: potency is the fitted concentration of half-maximal effect; % is set by controls: 0 for no effect and ±100 for the full control effect; nearly all actives have a fitted effect of over 50% in size
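Fission yeast RE007 carrying one integrated HIV-1 vpr copy, seeded at OD 0.01 in PMG+AL medium with 23 nL pinned compound. Grown 24 h at 30 degrees; viability read by BacTiter-Glo luminescence after 5 min.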
AMA1 RON2 block: AMA1-RON2 (P. falciparum) interaction inhibition; AlphaScreen AMA1-biotinylated RON2 peptide binding; Potency, µM (top dose mostly 58.2 µM), for inactives: top-dose activity change, negative = inhibition, actives largely listed as inhibitors; 360,000 compounds, 0.2% hits; AID 720542;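 note: potency is the fitted concentration of half-maximal effect; 0% = vehicle wells and -100% = peptide control; nearly all actives have a fitted effect of over 45% in size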
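AMA1 (3D7) with his tag at 25 nM final met compounds first, then biotinylated RON2 peptide at 25 nM; detection used donor plus acceptor beads, 10 µg/mL apiece, read by AlphaScreen after 30 min at room temperature.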
LmPK inhibitor: inhibitors of Leishmania mexicana pyruvate kinase; Q27686; purified LmPK, Kinase-Glo ATP luminescence, 1 h; Potency, µM (doses to about 57.5 µM), without a hit: at the highest dose activity change, negative = inhibition, actives largely listed as inhibitors; 290,000 compounds, 0.37% hits; note: potency is the fitted concentration of half-maximal effect; % is set by controls: 0 for no effect and ±100 for the full control effect
Target sequence (Q27686 whole entry, looked up): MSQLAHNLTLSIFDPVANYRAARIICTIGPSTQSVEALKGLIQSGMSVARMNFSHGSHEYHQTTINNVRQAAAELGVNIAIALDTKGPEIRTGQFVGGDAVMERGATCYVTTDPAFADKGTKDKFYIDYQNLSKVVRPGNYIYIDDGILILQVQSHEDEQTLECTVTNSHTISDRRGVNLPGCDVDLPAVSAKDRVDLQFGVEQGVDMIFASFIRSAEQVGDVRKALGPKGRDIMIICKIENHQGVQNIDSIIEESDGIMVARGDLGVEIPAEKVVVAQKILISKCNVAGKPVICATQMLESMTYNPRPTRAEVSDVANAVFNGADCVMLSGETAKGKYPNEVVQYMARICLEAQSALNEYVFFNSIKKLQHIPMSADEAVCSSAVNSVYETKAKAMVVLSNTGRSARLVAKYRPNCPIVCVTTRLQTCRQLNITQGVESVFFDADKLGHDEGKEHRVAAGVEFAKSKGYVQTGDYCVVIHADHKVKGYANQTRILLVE
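Screened at intermediate enzyme activity to detect both inhibitors and activators: LmPK at 0.1 nM, with a 0.5 nM enzyme column as activation reference. PEP 0.5 mM, ADP 0.1 mM; ATP detected by luminescence after 1 h.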
SARS PLpro yeast-1: blocks SARS-CoV papain-like protease in a yeast assay; S. cerevisiae expressing SARS-CoV PLpro, growth rescue; Potency, µM (doses to about 32.9 µM), without a hit: at the highest dose activity, positive = growth rescue, most hits filed as activators; 330,000 compounds, 0.19% hits; calls by dose curve; note: potency is the fitted concentration of half-maximal effect; 0% is about no effect; nearly all actives have a fitted effect of over 55% in size
Tb PYK inh: inhibitors of Trypanosoma brucei pyruvate kinase; Q57TT1; TbPYK enzyme, Kinase-Glo Plus ATP luminescence, 45 min; Potency, µM (doses to about 76.8 µM), for inactives: top-dose activity, negative = inhibition, actives largely listed as inhibitors; 410,000 compounds, 0.12% hits; note: potency is the fitted concentration of half-maximal effect; % is set by controls: 0 for no effect and ±100 for the full control effect; nearly all actives have a fitted effect of over 50% in size
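Assay buffer: 50 mM TEA pH 7.2, 100 mM KCl, 10 mM MgCl2, 0.05% BSA, 0.01% Tween-20. Pyruvate kinase from T. brucei plus substrate met compound, then ADP (130 uM final). Luminescence was read post 45 min RT.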
SARS PLpro yeast-2: Rescues yeast growth by inhibiting SARS-CoV PLpro; 1,000 compounds, 19% hits; yeast expressing SARS-CoV PLpro, growth phenotype rescue; calls only; shares compounds with SARS PLpro yeast-1; call rule not given here
Starred values were filed as active, the others as inactive; i = inactive; u = inconclusive; x = no result shown; + = active, no number; [ ] = remark or other dose. Unless noted, calls come from the whole dose curve; as a rule, active = well fitted curve in the direction sought with a large enough effect; inconclusive = small, poorly fitted or top-dose-only effect, or another doubt; inactive = no such curve, though single readings can be large; an effect the other way counts as inactive or inconclusive.

SMILES	RE007 growth inh	AMA1 RON2 block	LmPK inhibitor	SARS PLpro yeast-1	Tb PYK inh	SARS PLpro yeast-2
Cc1ccc2c(c1)COc1c3ccc(C(=O)N4CCCCC4)cc3nn1-2	-21.5%	-4.6%	-25.4%	-7.9%	-12.0%	x
C[C@@H]1CN([C@H](C)CO)C(=O)c2cc(NS(=O)(=O)c3cn(C)cn3)ccc2O[C@H]1CN(C)C(=O)Nc1ccccc1	-11.3%	8.1%	x	u	-3.2%	i
COc1ccccc1Nc1nc(N)nc(CSC(=S)N2CCC(C)CC2)n1	11.3%	5.3%[2.32 µM]	3.9%	15.8µM*	-1.4%	i
Cc1cn(CC(=O)NCC2CCCO2)c(=O)[nH]c1=O (configuration not stated)	0.6%	0.0%	x	x	-1.5%	x
O=C(COC(=O)c1cnc(Cl)c(Cl)c1)Nc1ccc(S(=O)(=O)N2CCCC2)cc1	2.0%	-11.3%	0.0%	u	-2.9%	i
Cc1ccc(S(=O)(=O)N2CCC(C(=O)OC(C)C(=O)NC3CCCCC3C)CC2)cc1C (configuration not stated)	4.8%	-5.4%	x	u	-3.1%	u
Cc1cccc(-n2c(-c3ccncc3)n[nH]c2=S)c1C	0.3%	0.0%	u	0.3%	u	x
O=C(CSCc1cccc(Br)c1)NC1CC1	5.4%	3.8%	1.1%	u	-1.5%	i
CCOC(=O)c1c(-c2ccc(OC)cc2)csc1/N=C/C1=C(O)CCCC1=O	0.0%	-10.0%	1.6%	u	-4.8%	i
COc1ccc(CNc2nc3ccccc3n2C)c(O)c1	-24.2%	0.4%	-12.8%	-0.8%	-11.8%	x
O=C(N/N=C/c1c(O)n(Cc2ccccc2)c(=O)c2ccccc12)c1cccnc1	-14.8%	47.1%	3.1%	u	-8.5%	x
COc1cc(/C=N/NC(=O)c2ccoc2C)ccc1O	14.2%	5.3%	u	u	-14.4%	x
Cc1cc(/C=N/NC(N)=S)c(C)n1-c1ccc(Cl)c(Cl)c1	u	40.1%	2.9%	u	-10.4%	i
CC/C(CC(c1ccccc1)c1c(O)c2ccccc2oc1=O)=N\NC(N)=S (configuration not stated)	10.9%	4.9%	1.2%	12.6µM*	0.1%	i
CC(=O)c1ccc(NC(=O)CN2C(=O)NC3(CCc4ccccc43)C2=O)cc1 (configuration not stated)	17.2%	-1.3%	x	-1.1%	7.3%	x
Cc1ccc(S(=O)(=O)N(C)C[C@@H]2Oc3ccc(NC(=O)Nc4cccc5ccccc45)cc3C(=O)N([C@H](C)CO)C[C@H]2C)cc1	-0.5%	-11.6%	x	5.01µM*	1.1%	i
C[C@@H]1[C@H](O)C[C@@]23COC(=O)C2=CCCC3[C@@]1(C)CCC1COC(=O)C1 (some centres not stated)	1.7%	7.8%	x	5.1%	-0.1%	x
O=C(Nc1cc(-c2ccccc2)nn1C1CCCCC1)c1ccc(Cl)cc1	4.7%	3.7%	x	u	1.1%	i
Cc1cc(C)c(NC(=O)COC(=O)c2cccc3c2C(=O)c2ccccc2C3=O)c(C)c1	-13.2%	-28.0%	2.4%	-0.6%	-5.5%	x
CCOC(=O)COc1c(Cl)cc(C2NC(=S)NC(c3ccccc3)=C2C(C)=O)cc1OCC (configuration not stated)	22.9%	-3.2%	3.0%	u	-8.6%	i
COCCCN1C(=O)C(CC(=O)NCc2ccco2)CC(C(=O)N(C(C)C)C(C)C)=C1C (configuration not stated)	10.9%	-0.5%	x	x	4.3%	x
C=CCc1cccc(/C=N/NC(=O)CCCNc2ccc(C)cc2)c1O	x	-12.6%	2.5%	14.1µM*	5.5%	+
Cc1cc(Nc2cccc(C(F)(F)F)c2)nc2ccc(NC(=O)c3cccc(Cl)c3)cc12	x	x	x	x	2.8%	x

Screening data (PubChem)
